Measured values taken from PubChem BioAssay.
Potency and affinity values are given separately. Activity calls are given as the source filed them. The limit is not given here; nearly all actives have IC50 up to about 0.98 µM.

These compounds were tested against Calcium-dependent protein kinase 1 (Plasmodium falciparum (isolate 3D7)) (UniProt P62344) (assay: PfCDPK1 kinase inhibitors, biochemical, TCAMS library (AID 1159585;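 also: inhibitors leave more ATP so luminescence rises with inhibition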)). Settings: recombinant PfCDPK1, Kinase-Glo ATP depletion luminescence.
Sequence of Calcium-dependent protein kinase 1 (Plasmodium falciparum (isolate 3D7)) (P62344 whole entry, looked up): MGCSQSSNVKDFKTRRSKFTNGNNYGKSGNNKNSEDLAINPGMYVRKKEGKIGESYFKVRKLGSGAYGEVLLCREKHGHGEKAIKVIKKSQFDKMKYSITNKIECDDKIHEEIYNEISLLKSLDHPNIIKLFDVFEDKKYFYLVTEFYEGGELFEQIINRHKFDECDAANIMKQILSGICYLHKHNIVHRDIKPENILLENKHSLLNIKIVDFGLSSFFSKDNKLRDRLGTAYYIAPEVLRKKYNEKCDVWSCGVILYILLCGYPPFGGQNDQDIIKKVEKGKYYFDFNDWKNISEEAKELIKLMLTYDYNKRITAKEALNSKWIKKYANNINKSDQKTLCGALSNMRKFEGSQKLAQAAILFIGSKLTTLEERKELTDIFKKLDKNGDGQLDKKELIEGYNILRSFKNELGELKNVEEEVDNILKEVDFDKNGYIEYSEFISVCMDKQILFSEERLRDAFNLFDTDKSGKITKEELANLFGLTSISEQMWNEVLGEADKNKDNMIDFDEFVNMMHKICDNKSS

outcome, inactive:
COc1cccc(-n2ncc3c(N/N=C/c4ccc(CN(C)CCN(C)C)cc4)ncnc32)c1, COc1cc(CCNCC(O)c2ccc([N+](=O)[O-])c(OCc3ccccc3)c2)cc(OC)c1OC (stereo unspecified), O=C(Nc1cccc(Cl)c1)c1cc2ccccc2cc1O, Clc1cccc(C=NNc2ccnc3cc(Cl)ccc23)c1, CN(C)Cc1ccc(CNC2CCN(Cc3ccccc3Cl)CC2)cc1, Cc1ccc(Cn2ccc3c4c(N)nc(N)nc4ccc32)cc1, COc1cc(Nc2nccc(-c3c(-c4cccc(NC(=O)c5c(F)cccc5F)c4)nn4ncccc34)n2)cc(OC)c1OC, Cn1cccc1C(=O)Nc1cccc(-c2nn3ccccc3c2-c2ccnc(Nc3ccc4c(c3)OCCO4)n2)c1, O=C(Nc1ccccc1)Nc1cccc(-c2nn3c(OCCN4CCCC4)cccc3c2-c2ccncc2)c1, COc1cccc(-c2nc(Nc3ccncc3)c3ncn(C)c3n2)c1, CO/N=C(\C)c1ccc2c(c1)CCN(CCC1CCC(NC(=O)c3cccc(-c4noc(C)n4)c3)CC1)CC2 (stereo unspecified), Cc1[nH]nc2ccc(-c3cc(OC[C@@H](N)Cc4ccccc4)cnc3-c3cc4ccccc4s3)cc12, Oc1ccc(CCNCCCCCNCCCc2ccc(Cl)cc2)cc1O, Cc1cccc(Cn2ccc3c(N)nc(N)nc32)c1, CCN(CC)CCCN(C(=O)Nc1cc(F)cc(F)c1)c1nc(-c2ccc(F)cc2)cs1, Fc1ccccc1C=NNc1ccnc2cc(Cl)ccc12
